Measured values as given in the supplement of paper PMC7156485.
“And” between values parts separate entries of the source, which are not always exact repeats. Equal entries are not always repeated. Structures can show the parent of a compound that is named as a salt. Unmarked numbers belong to inactive results.

The compounds below were run on HCC1569 (assay: H1.0 immunofluorescence intensity relative to DMSO (% of DMSO); higher = stronger H1.0 induction, active = 140 or more). Conditions: concentration: 10 µM; 24 h.
Summary of the method: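 Cells were seeded at 800 per well in 384-well plates with RPMI containing 10% FBS; both HCC1569 and TDF lines were used. Compounds were added at 10 µM for 24 h at 37 °C, in triplicate, before fixation in 3.7% formaldehyde and staining with a rabbit anti-H1.0 antibody, an AlexaFluor 647 secondary and DAPI. H1.0 nuclear intensity or cell number is reported as percent of the plate control using the median of replicates, and HCC1569 values were smoothed for positional effects.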
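Note: TDF is a line of transformed human dermal fibroblasts of mesenchymal origin.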

In the case of `COCC(=O)NCC=Cc1ccc2ncnc(Nc3ccc(Oc4ccc(C)nc4)c(C)c3)c2c1`, the H1.0 immunofluorescence intensity is reported as 158 (active).
For `OCC(CO)(CO)NCC(O)Cn1c2ccc(Cl)cc2c2cc(Cl)ccc21` (configuration not stated), the H1.0 immunofluorescence intensity was 168 (active).
`Cc1nn(C)c2nc(NNC(=O)Nc3cc(Cl)nc(Cl)c3)cc(C(C)C)c12` was tested, and the H1.0 immunofluorescence intensity was 140 (active).
With `CC(Cc1ccc(O)c(O)c1)C(C)Cc1ccc(O)c(O)c1` (configuration not stated) the H1.0 immunofluorescence intensity was 116 and 122.
In the case of `CCCCCCCC/C=C\CCCCCCCC(=O)NCc1ccc(O)c(OC)c1` [(9Z)-N-(4-hydroxy-3-methoxybenzyl)-9-octadecenamide], the H1.0 immunofluorescence intensity is reported as 171 (active).

In order of rising H1.0 immunofluorescence intensity:
1. O=c1c(-c2ccc(O)cc2)coc2cc(OC3OC(CO)C(O)C(O)C3O)ccc12 (configuration not stated) [Daidzin]  89.9
2. CC1(C)OC2CC(=O)OCC23C1CC(=O)C1(C)C3CCC2(C)C(c3ccoc3)OC(=O)C3OC321 (configuration not stated) [Limonin]  90
3. COc1nc(C)nc(Cl)c1NC1=NCCN1.Cl [Moxonidine hydrochloride]  90.3
4. CN(C)c1ccc(O)c2c1CC1CC3C(N(C)C)C(=O)C(C(N)=O)=C(O)C3(O)C(=O)C1=C2O.Cl (configuration not stated)  91.5
5. O=c1[nH]c(=O)c2nc3ccccc3nc2[nH]1 [Alloxazine]  92.1
6. CCCCCC=CCC=CCC=CCC=CCCCC(=O)OC(COCCCCCCCCCCCCCCCC)COP(=O)([O-])OCC[N+](C)(C)C (configuration not stated) [Arachidonyl-PAF]  93.4
7. COc1ccc2c(c1OC)C(=O)OC2C1c2c(cc3c(c2OC)OCO3)CCN1C (racemic)  94.1
8. CC[N+](CC)(CC)CC(=O)Nc1c(C)cccc1C.[Br-] [Lidocaine N-ethyl bromide quaternary salt]  94.3
9. CCCOc1cc2c(cc1\C(C)=C/C=C/C(C)=C/C(=O)O)C(C)(C)CCC2(C)C  95.9
10. CC(C(O)c1ccc(O)cc1)N1CCC(Cc2ccccc2)CC1 (configuration not stated) [Ifenprodil tartrate]  98.5
11. CCCCCC=CCC=CCC=CCC=CCCCC(=O)OC(CO)CO [2-Arachidonoylglycerol]  99.5
12. CCOC(=O)CN1C(=O)c2ccc3c4c(ccc(c24)C1=O)C(=O)N(CC(=O)OCC)C3=O  100
13. CCCCCCCCCCCC=CCCCCCCC(=O)O [8(Z)-Eicosenoic acid]  103
14. CCOC(=O)C1=C(COCCN)NC(C)=C(C(=O)OC)C1c1ccccc1Cl (configuration not stated) [Amlodipine]  106
15. COc1cc2ncc(-c3ccccc3)nc2cc1OC  107
16. c1ccc(C(OC2CCN(CCCc3nn[nH]n3)CC2)c2ccccc2)cc1 [4-(benzhydryloxy)-1-[3-(1H-tetraazol-5-yl)propyl]piperidine]  107
17. COC(=O)C1=C(C)NC(C)=C(C(=O)OCCN(C)Cc2ccccc2)C1c1cccc([N+](=O)[O-])c1.Cl (configuration not stated) [Nicardipine.HCl]  107
18. CC(C)(C)c1ccc(S(=O)(=O)NCc2ccc(C(=O)Nc3cccnc3)cc2)cc1  107
19. CC1(C)CCC(C)(C)c2cc(C(=O)Nc3ccc(C(=O)O)cc3)ccc21  109
20. O=C(Nc1cccc(Nc2ncc(Br)c(NCCc3cnc[nH]3)n2)c1)N1CCCC1  109
21. N#CC(=C(N)Sc1ccc(N)cc1)c1ccccc1C(F)(F)F [MEK1/2 Inhibitor]  110
22. CS(=O)(=O)c1ccc(C2=C(c3ccccc3)C(=O)OC2)cc1 [Rofecoxib]  111
23. N#Cc1c(-c2ccccc2)no[n+]1[O-] [4-Phenyl-3-furoxancarbonitrile]  122
24. C=CC(=O)Nc1cc2c(Nc3ccc(F)c(Cl)c3)ncnc2cc1OCCCN1CCOCC1.Cl.Cl [Canertinib]  125
25. CN(C)CCC=C1c2ccccc2Sc2ccc(Cl)cc21.Cl [Chlorprothixene hydrochloride]  127
26. COc1cc2ncnc(Nc3ccc(NC(=O)c4ccccc4)cc3)c2cc1OC [Aurora Kinase Inhibitor II]  133
27. O.O.O=c1c(O)c(-c2ccc(O)c(O)c2)oc2cc(O)cc(O)c12 [Quercetin dihydrate]  134
